HT1080 IDH1KD tx – HT-1080 IDH1 knockdown cell toxicity (counter line) | actives 2% (n = 360,000) | Potency, µM (highest dose often 46.1 µM), without a hit: at the highest dose activity, negative = toxicity, most hits filed as cytotoxic | AID 686971 | HT-1080 IDH1 knockdown viability, ATP luminescence, 48 h;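 further: 0% = DMSO wells and -100% = cell-free medium wells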
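Knockdown cells (IDH1KD HT-1080) received compounds 2 h after plating at 750 cells/well and were kept 48 h at 37 °C in 5% FBS RPMI. A CellTiter-Glo luminescence read gave % activity for curve fitting.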
SW480 rerep – inducers of DNA re-replication in SW480 colon cancer cells | SW480 DNA re-replication, Hoechst DNA content imaging, 48 h | Potency, µM (highest dose often 46.1 µM), for inactives: at the highest dose re-replication activation, usual class: activators | actives 1.8% (n = 340,000); further: % of control where 0% means no effect; nearly all actives have a fitted effect of over 55% in size
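Treated cells incubate 48 hr (37 C, 5% CO2), are stained 40 min with Hoechst, and nuclear fluorescence is enumerated; a rise in nuclei with high DNA signal marks re-replication.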
KB-3-1 cytotox – KB-3-1 parental cell cytotoxicity; KB-3-1 viability, CellTiter-Glo ATP luminescence, 72 h; Potency, µM (titrated, usually from 46.1 µM), actives largely listed as cytotoxic; actives 1.4% (n = 400,000); AID 1347075; further: on the % scale 0 is the no-effect control and ±100 the full control effect; nearly all actives have a fitted effect of over 60% in size
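Parental KB-3-1 adenocarcinoma cells in phenol-red-free DMEM with 10% FBS were pin-treated with compounds at several concentrations, incubated 72 h at 37 °C, and viability read by CellTiter-Glo luminescence; concentration-effect curves were fitted after normalization.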
MCF10A rereplic – DNA re-replication induction in MCF 10a cells; Potency, µM (doses to about 46.1 µM), for the others: at the highest dose activity, positive = re-replication, usual class: activators; AID 624296; actives 2.9% (n = 350,000); MCF 10A DNA re-replication, Hoechst nuclear intensity, 48 h; further: % of control where 0% means no effect; nearly all actives have a fitted effect of over 50% in size
KB-V1 cytotox – kills drug-selected multidrug resistant KB-V1 cells; KB-V1 MDR cells viability, CellTiter-Glo, 72 h; Potency, µM (top dose mostly 46.1 µM), most hits filed as cytotoxic; actives 3.4% (n = 400,000); further: on the % scale 0 is the no-effect control and ±100 the full control effect; nearly all actives have a fitted effect of over 60% in size
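In this primary screen, KB-V1 cells overexpressing P-gp are incubated with library compounds (lowest to highest concentration) for 72 h at 37 degrees C before a luminescent ATP viability read.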
HT1080-NT tox – kills 2HG-producing HT-1080-NT fibrosarcoma cells; HT-1080-NT fibrosarcoma viability, CellTiter-Glo ATP luminescence, 48 h; Potency, µM (doses to about 46.1 µM), without a hit: top-dose activity, negative = less viability, usual class: cytotoxic; actives 1.6% (n = 360,000);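 further: NT is the 2HG producing partner of a matched IDH1 knockdown line; 0% = DMSO-treated cells and -100% = media-only wells without cells; nearly all actives have a fitted effect of over 55% in size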
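Toxicity toward the 2HG-producing NT line was scored as %Activity, normalised to DMSO and no-cell wells, from CellTiter-Glo luminescence after 48 hours' treatment.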
The depositor's hits bear a star; i = inactive; ? = inconclusive; · = no result given; [ ] = remark or other dose. An excerpt weighted towards active compounds, which were near 7.9% of everything screened. The call rests on the fitted dose curve; in most records, active means well fitted curve in the direction sought with a large enough effect; inconclusive means small, poorly fitted or top-dose-only effect, or another doubt; inactive means no such curve, though single readings can be large; an effect the other way counts as inactive or inconclusive. Potency means the concentration at half of the fitted maximal effect.

SMILES	HT1080 IDH1KD tx	SW480 rerep	KB-3-1 cytotox	MCF10A rereplic	KB-V1 cytotox	HT1080-NT tox
Cc1nc2ccccn2c1C(=O)N/N=C/c1cc(C)n(-c2ccc(Br)cc2)c1C	-21.7%	15.1%	20.6µM*	?	?	-15.3%
O=S(=O)(Nc1cccc2ccccc12)N1CCCC1	-12.6%	4.8%	i	8.2µM*	?	-12.1%
CCOC(=O)c1c(-c2ccccc2)csc1NC(=O)CSc1nnnn1C	11.2µM*	29.9%	i	?	i	?
Cc1ccc(NC(=O)CCC(=O)NNC(=O)Cc2ccccc2)cc1C	-6.2%	5.9%	i	1.84µM*	i	0.0%
NS(=O)(=O)c1cccc(Nc2nc3ccccc3nc2NS(=O)(=O)c2ccc(Cl)cc2)c1	20.6µM*	-3.5%	i	?	i	18.4µM*
O=C(Nc1nc(COc2ccccc2)cs1)C12CC3CC(CC(C3)C1)C2	?	-3.0%	i	8.2µM*	i	6.31µM*
COc1cccc(-c2noc(CCC(=O)NC3CCCC3)n2)c1	0.7%	-17.2%	i	8.7%	i	6.4%
COc1ccc(C2CC(c3cccs3)=NN2C(=O)CSc2nnnn2C)cc1OC (stereo not given)	-0.3%	0.0%	i	-1.5%	i	-0.1%
Cc1ccccc1NS(=O)(=O)c1ccc(C(=O)NCC(c2ccco2)N(C)C)cc1 (stereo not given)	-10.4%	1.8%	i	?	14.6µM*	-5.0%
NNC(=O)Cn1c(-c2nonc2N)nc2ccccc21	2.8%	-1.0%	i	2.2%	i	1.5%
CC(C(=O)NC1CCCC1)n1c(-c2ccncc2)nc2ccccc21 (stereo not given)	15.1%	·	i	·	i	5.3%
Cc1cccc(CSc2cccc3cccnc23)c1	?	6.51µM*	?	?	?	?
CC(C)CNC(=O)[C@H]1N2C(=O)c3ccccc3C2SC1(C)C (stereo not given in full)	3.3%	1.5%	i	-0.9%	i	-1.5%
CCCCOc1ccc(CNC(=O)c2ccc(NC(=O)N3CCSc4ncccc43)cc2)cc1	·	·	i	·	i	·
CN(Cc1ccc(Cl)cc1Cl)C(=O)CNC(=O)c1ccco1	8.3%	-22.3%	i	-3.9%	i	26.3%
COc1ccccc1C(=O)NC1CC(C)(C)NC(C)(C)C1	10.7%	-0.3%	i	-13.0%	i	1.5%
CCc1ccc(S(=O)(=O)c2cn(Cc3ccc(OC)cc3)c3cc(OC)c(OC)cc3c2=O)cc1	·	·	i	·	i	·
O=C(CCN1C(=O)c2ccccc2C1=O)N1CCN(Cc2ccccc2)CC1	1.4%[9.24 µM]	-5.8%	i	0.1%	i	-7.4%
CC(=O)Nc1ccc(N/C=C/C(=O)c2ccc(C)o2)cc1	-18.3%	-0.2%	i	23.1µM*	i	-15.2%
CN(C)CCCN(C(=O)c1ccc(C(=O)c2ccccc2)cc1)c1nc2cc3c(cc2s1)OCO3	?	?	?	?	20.6µM*	?
N#CC(C(=O)NCCc1ccccc1)c1nc2ccccc2nc1N1CCCCC1 (stereo not given)	-2.3%	?	i	20.6µM*	i	-1.3%
O=C(NC1CC1)c1cc(-c2ccccn2)nc2ccccc12	8.4%	-5.1%	i	13.2%	i	8.1%
Cc1cccc(NC(=O)c2cc([N+](=O)[O-])ccc2NC2CCCCC2)c1	-1.8%	65.1%	i	-3.9%	13µM*	-10.7%
O=C(Nc1ccc(S(=O)(=O)NC2=NCCCCC2)cc1)c1cccc(OC(F)F)c1	-17.4%	·	i	·	i	-3.4%
Cc1ccccc1C(=O)OCC(=O)NCC1COc2ccccc2O1 (stereo not given)	9.5%	-2.7%	i	1.1%	i	-2.6%
SMILES	HT1080 IDH1KD tx	SW480 rerep	KB-3-1 cytotox	MCF10A rereplic	KB-V1 cytotox	HT1080-NT tox
O=C(c1ccc(COc2ccc(Cl)cc2)o1)N1N=C(C(F)F)CC1(O)C(F)F (stereo not given)	?	8.5%	?	?	i	?
Cc1c([N+](=O)[O-])cnc2ccccc12	·	·	i	·	i	·
CC(=O)C[C@H](O)CC(=O)[C@H]1OC(=O)CC/C=C\Cc2ccccc21	-10.8%	-0.2%	i	-13.8%	i	-1.4%
OC(CNCCC1C=Nc2ccccc21)Cn1c2ccc(Cl)cc2c2cc(Cl)ccc21 (stereo not given)	?	?	?	5.17µM*	?	?
O=C(Cn1cnc2c(nnn2Cc2ccc(F)cc2)c1=O)NCc1ccc(F)cc1	18.4µM*	-1.8%	?	?	i	?
CN(C)Cc1csc(NC(=O)Nc2ccccc2Oc2ccccc2)n1	?	·	?	·	?	16.4µM*
O=C(O)c1ccc(Nc2nc3ccccc3nc2NS(=O)(=O)c2ccc(F)cc2)cc1	-5.1%	-15.2%	i	23.1µM*	i	-11.4%
COc1ccc(CNC(=O)c2sc(=O)n(Cc3cc(Cl)ccc3OC)c2C)cc1	-1.4%	·	i	·	?	-3.8%
CCOc1ccc(CNC(=O)c2ccc(CSc3nc4ccncc4n3Cc3ccc(F)cc3)cc2)cc1	·	·	i	·	i	·
COc1cc(-c2noc(C)c2/C=C/c2ccc(C(=O)O)cc2)cc(OC)c1OC	18.4µM*	?	?	?	i	?
Cc1ccc(N=Nc2c(N)nn(-c3ccccc3)c2N)cc1	9.2µM*	13µM*	?	14.6µM*	6.51µM*	10.3µM*
Cc1ccc(C)c(NS(=O)(=O)c2ccc3c(c2)n(C)c(=O)n3C)c1	·	·	i	·	i	·
COc1cc(NC(=O)CCc2nnc3ccc(N4CCC5(CC4)OCCO5)nn23)cc(OC)c1	-3.0%	-21.8%	i	1.3%	i	-12.3%
O=c1c2cc(Br)ccc2nc(-c2cccc(C(F)(F)F)c2)n1O	?	10.6%	2.91µM*	?	2.31µM*	?
CN(C)C(=O)COc1ccc2ccc(=O)oc2c1	-0.1%	-2.1%	i	1.1%	i	-0.9%
Cc1ccc(Cn2nc(C)c(NC(=O)CCCn3nc(C)c([N+](=O)[O-])c3C)c2C)cc1	-0.9%	-66.9%	i	-3.0%	9.2µM*	-4.7%
C=C(C)CCC1(C)NC(=O)N(c2ccccc2)N1 (stereo not given)	14.6µM*	-33.0%	i	?	i	9.2µM*
CC1=C(C(=O)N(C(C)C)C(C)C)CC(CC(=O)NC2CC2)C(=O)N1CCC1=CCCCC1 (stereo not given)	7.2%	·	i	·	i	24.0%

Screens (PubChem BioAssay)
